Source: PubChem BioAssay AID652053 (Broad Institute, 2013)
About 930 (72%) of roughly 1,300 compounds were called active.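 The calls were made as follows: active = fitted curve reaches 40% activation signal increase at or below the top valid tested concentration in every replicate test; inconclusive = replicate tests disagree in their calls; inactive = all replicate tests inactive, including effects opposite the expected signal rise.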 The set was probably picked from earlier hits. A selection follows. Potency and affinity values are given separately.

Assay: miR-122 inhibitors in Huh7 reporter cells, dose response, cell-based, Huh7 psiCHECK-miR122, Renilla luciferase, cherry-pick (AID 652053)
Conditions: 48 h; series mostly up to 35 µM; activation (miR-122 inhibition): at the top concentration

Activation (miR-122 inhibition), inactive:
COc1cc(C(=S)N2CCOCC2)cc(OC)c1OC(=O)c1ccc(F)cc1 2.77%, O=C(Oc1ccc(C(=S)N2CCOCC2)cc1)c1ccccc1F -11.9%, O=C(Oc1ccc(C(=S)N2CCOCC2)cc1)c1ccccc1 -1.54%, O=C(Oc1ccc(C(=S)N2CCOCC2)cc1)c1ccc(F)cc1 -4.16%, CCOC(=O)c1ccc(NS(=O)(=O)c2ccc3[nH]c(=O)[nH]c3c2)cc1 15.1%, CC(=O)N1[C@H](CO)[C@@H](c2ccc(C3=CCCCC3)cc2)[C@@H]1CNC(=O)CN(C)C 2.05%, CCCNC(=O)NC[C@H]1[C@H](c2ccc(C3=CCCC3)cc2)[C@@H](CO)N1C(=O)CC 18.1%, CCCNC(=O)NC[C@@H]1[C@H](c2ccc(C3=CCCC3)cc2)[C@H](CO)N1C(=O)CC -2.66%, CCCNC(=O)NC[C@H]1[C@@H](c2ccc(C3=CCCC3)cc2)[C@H](CO)N1C(=O)CC 22.9%, CCCNC(=O)NC[C@H]1[C@@H](c2ccc(C3=CCCC3)cc2)[C@@H](CO)N1C(C)=O 56.5%, CCCNC(=O)NC[C@H]1[C@H](c2ccc(C3=CCCC3)cc2)[C@H](CO)N1C(=O)CC 4.17%, CCC(=O)N1[C@H](CNC(=O)CN(C)C)[C@@H](c2ccc(C3=CCCC3)cc2)[C@@H]1CO 7%, CCCNC(=O)NC[C@@H]1[C@H](c2ccc(C3=CCCC3)cc2)[C@@H](CO)N1C(=O)CC -9.1% [at 30 µM], CN(C)Cc1cccc(-c2ccccc2)c1O 17.8%, O=S(=O)(Nc1ccncc1)c1ccc(Cl)cc1 -7.92%, COc1ccc(-c2cccc(-c3cc(=O)oc4cc(OC)cc(OC)c34)c2)cc1 8.47%, COc1cc(OC)c2c(-c3cccc(-c4ccc(O)cc4)c3)cc(=O)oc2c1 5.68%, COc1cc(OC)c2c(-c3cccc(-c4ccc(N(C)C)cc4)c3)cc(=O)oc2c1 32.1%, Cc1cc(C(=O)N2CCc3ccccc32)n(-c2ccccc2)n1 15.6%, C/C(=N\NC(=O)c1cc(-c2cccs2)nc2ccccc12)c1ccccn1 -5.64%, CC(C)n1cc(NC(=O)c2cc(-c3ccccc3)on2)cn1 -6.08%, O=C(C[C@@H]1CC[C@H]2[C@@H](COC[C@@H](O)CN2C(=O)C2CCCC2)O1)NCc1ccncc1 -14.2%, O=C(COc1ccccc1F)c1ccc(O)cc1O 15.5%, Cc1c(C(=O)N(C)CCC#N)oc2ccc(S(=O)(=O)N3CCOCC3)cc12 -3.44%, COc1ccccc1N1CCN(S(=O)(=O)c2ccc(F)cc2)CC1 -3.23%, COc1ccc(NC(=O)N(C)C[C@@H]2Oc3ccc(NC(=O)Nc4ccc(C(F)(F)F)cc4)cc3CC(=O)N([C@@H](C)CO)C[C@H]2C)cc1 -1.45% [at 30 µM], C[C@@H]1CN([C@@H](C)CO)C(=O)c2cc(NC(=O)CCC(F)(F)F)ccc2O[C@@H]1CN(C)C(=O)Nc1ccc2c(c1)OCO2 -9%, COc1ccc(NC(=O)N(C)C[C@@H]2Oc3ccc(NC(=O)Nc4ccc(C(F)(F)F)cc4)cc3CC(=O)N([C@H](C)CO)C[C@@H]2C)cc1 8.26%, COc1ccc(NC(=O)N(C)C[C@H]2Oc3ccc(NC(=O)Nc4ccc(C(F)(F)F)cc4)cc3CC(=O)N([C@H](C)CO)C[C@H]2C)cc1 16% [at 30 µM], COc1ccc(NC(=O)N(C)C[C@H]2Oc3ccc(NC(=O)Nc4ccc(C(F)(F)F)cc4)cc3CC(=O)N([C@H](C)CO)C[C@@H]2C)cc1 -1.37%, COc1ccc(NC(=O)N(C)C[C@H]2Oc3ccc(NC(=O)Nc4ccc(C(F)(F)F)cc4)cc3CC(=O)N([C@@H](C)CO)C[C@H]2C)cc1 37.5%
